A selection: hits, their analogues and other compounds. The true share with any hit is near 0.55%.
p53 reactivator: restores transcriptional activity of mutant p53. AID 504706. H1299 p53-A138V BP100-luciferase reporter, luminescence, 24 h. Potency, µM (top dose mostly 92.2 µM), without a hit: top-dose activity change, positive = activation, most hits filed as activators. 320,000 tested, 0.063% active; also: % of control where 0% means no effect; nearly all actives have a fitted effect of over 45% in size
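H1299 (p53-null), stable ts p53-A138V + BP100-Luc; 1000 cells/well, Opti-MEM/10% FBS; cpd 4 pt, 1:5; 24 h, 37 deg C, 5% CO2; detection reagent 10 min RT; luminescence.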
ERG-DNA inh: inhibitors of human ERG Ets domain-DNA interaction. P11308. fluorescence polarization, His-ERG Ets domain / labelled DNA. Potency, µM (highest dose often 76.9 µM), without a hit: top-dose FP activity, negative = inhibition, hits mostly inhibitors. 370,000 tested, 0.028% active. AID 624246; active = well fitted inhibition curve with a large enough effect in the polarisation, with a control signal flat; inconclusive = small, poorly fitted or top-dose-only effect, or effect the other way, or a change in a side signal; inactive = no such curve, though single readings can be large or run the other way; the % refers to the polarisation;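 also: polarization taken with two DNA probes labelled with fluorescein and Texas red; % of control where 0% means no effect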
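His-tagged ERG Ets domain (1 uM in the protein solution; 300mM KCl, 50mM Tris-HCl, 1mM EDTA, 1mM DTT, pH 7.5) received compound, then a probe mix of 5 nM fluorescein-DNA and 100nM Texas-615-DNA. Fluorescence polarization was read for both dyes.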
Tb PFK block: blocks T. brucei phosphofructokinase | T. brucei PFK, ADP-Glo luminescence | Potency, µM (titrated, usually from 57.5 µM), for the others: at the highest dose activity, negative = inhibition, usual class: inhibitors | AID 485367 | 330,000 tested, 0.17% active;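 also: 0% = uninhibited 1x PFK enzyme wells and -100% = no-enzyme wells; nearly all actives have a fitted effect of over 60% in size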
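Luminescent ADP detection (ADP-Glo, two-step: ATP depletion then ADP-to-ATP conversion for luciferase) reported PFK activity after 45 min room-temperature reaction of 1.25 nM enzyme with 0.5 mM F6P and 0.1 mM ATP at pH 8.0.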
S-ASM inh: blocks human secretory acid sphingomyelinase; placental ASM, HMU-PC fluorogenic substrate, 60 min; Potency, µM (highest dose often 57.5 µM), inactives show at the highest dose activity change, negative = inhibition, actives largely listed as inhibitors; 340,000 tested, 0.006% active; AID 504937
Target sequence (P17405 47-631 limits assumed): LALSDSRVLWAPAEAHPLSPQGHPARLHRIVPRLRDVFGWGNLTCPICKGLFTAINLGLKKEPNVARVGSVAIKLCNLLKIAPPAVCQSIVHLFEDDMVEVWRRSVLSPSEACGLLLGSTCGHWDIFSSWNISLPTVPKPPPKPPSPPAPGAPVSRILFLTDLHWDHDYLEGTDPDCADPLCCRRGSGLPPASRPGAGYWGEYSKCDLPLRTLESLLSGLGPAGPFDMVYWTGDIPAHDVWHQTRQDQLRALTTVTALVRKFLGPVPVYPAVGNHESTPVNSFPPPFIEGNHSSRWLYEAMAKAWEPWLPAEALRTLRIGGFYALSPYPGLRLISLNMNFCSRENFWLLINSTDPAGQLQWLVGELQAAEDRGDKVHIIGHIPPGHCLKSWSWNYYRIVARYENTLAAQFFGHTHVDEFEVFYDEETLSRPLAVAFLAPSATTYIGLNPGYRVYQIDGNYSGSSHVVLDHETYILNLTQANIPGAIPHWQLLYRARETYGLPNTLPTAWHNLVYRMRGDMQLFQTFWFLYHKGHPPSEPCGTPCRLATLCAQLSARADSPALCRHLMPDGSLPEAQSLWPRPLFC
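Steps: dispense placental human ASM, pin compound, wait 10 min at room temperature, add HMU-PC0 substrate at 9 uM final, incubate 60 min at 37 °C, add stop solution raising pH to 10, read fluorescence.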
A-T KAP1 phos: potential ataxia-telangiectasia treatment. F2112 A-T fibroblasts, KAP-1 phosphorylation AlphaLISA; neocarzinostatin DNA damage 30 min before lysis. 320,000 tested, 0.19% active. Potency, µM (doses to about 57.5 µM), for the others: at the top dose activation, usual class: activators. AID 485349; also: % of control where 0% means no effect; nearly all actives have a fitted effect of over 45% in size
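hTERT-immortalized A-T patient fibroblasts (F2112), 500 cells/well in OPTI-MEM, 1% FBS, got compounds for 60 min, then NCS for 30 min at 37C. Lysates were then assayed for phospho-KAP-1 by AlphaLISA (anti-pKAP1 donor, anti-KAP1 acceptor beads), 6 hr at 25C.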
KAT2A inh: inhibitors of human GCN5L2 histone acetyltransferase | Q92830 | GCN5L2 HAT assay, ThioGlo1 CoA-SH fluorescence | Potency, µM (titrated, usually from 58.9 µM), for inactives: at the highest dose activity change, negative = inhibition, most hits filed as inhibitors | 390,000 tested, 0.21% active; also: % is scaled to controls: 0 for no effect and ±100 for the full control effect
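Free CoA generated was detected with ThioGlo1 (50uM) fluorescence at Ex340nm/Em540nm, read immediately and after 20 min at room temperature. Enzyme, 20 nM in HEPES pH 7.5 buffer, saw compounds 15 min before adding 75uM H3(1-25) peptide and 70uM acetyl-CoA.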
* hit, by the source's call; i = inactive; ? = inconclusive; . = not tested or not shown; ! = not active in a repeat; [ ] = dose if it differs, or a comment. Unless noted, calls follow the shape of the dose curve; as a rule, active = well fitted curve in the direction sought with a large enough effect; inconclusive = small, poorly fitted or top-dose-only effect, or another doubt; inactive = no such curve, though single readings can be large; an effect the other way counts as inactive or inconclusive. Potency is read from the fitted curve at half-maximal effect.

SMILES | p53 reactivator | ERG-DNA inh | Tb PFK block | S-ASM inh | A-T KAP1 phos | KAT2A inh
COc1ccccc1Cn1c(CNS(=O)(=O)c2c(C)cc(C)cc2C)nc2cccnc21 | . | 1% | . | . | . | -4%
COc1ccc(-c2nc3cc(NC(=O)Cc4ccc(Cl)cc4)ccc3o2)cc1OC | . | -4% | . | . | . | 3%
Cc1cccc(-c2[nH]c(C(C)(C)C)nc2-c2ccc3nccnc3c2)n1 | . | . | . | . | . | -9%
COc1ccc(CNC(=S)N/N=C(/C)c2ccccc2)cc1 | 28µM* | -12% | 1% | -15% | -4% | -10%
COc1ccc(O)c(/C=C2/SC(=S)N(Cc3ccccc3)C2=O)c1 | 10% | 15% | -4% | -29% | 10% | -10%
O=C(CS(=O)(=O)c1cccc2nsnc12)Nc1ccccc1 | . | -3% | . | . | . | 7%
Clc1ccc(CSc2snnc2-c2ccccc2)c(Cl)c1 | 40µM* | -6% | 4% | -2% | . | 0%
Cc1cc(C)c2c(c1)NC(C(=O)O)C1CC=CC21 (stereo unspecified) | 0% | 29% | -14% | -17% | 10% | 28µM*
COc1cc2nc(C)sc2cc1SC | -7% | 4% | 4% | -1% | 40µM* | -6%
CCOc1ccc(-n2c(CC)nc3c(cnn3-c3ccc(Cl)cc3)c2=O)cc1 | . | 2% | . | . | . | -10%
CCc1nc(N2CCCC(C)C2)c2oc3ccccc3c2n1 (stereo unspecified) | ? | -2% | -7% | -9% | 40µM* | 2%
O=C(CSc1ncc2c(n1)-c1ccc(Cl)cc1N(Cc1ccccc1)S2(=O)=O)Nc1ccccc1C(F)(F)F | . | 1% | . | . | . | -21%
CCCCCC#CCC#CCC#CCC#CCCCC(=O)O | -4% | . | ? | . | -4% | 2.2µM*
N=c1c(S(=O)(=O)c2ccccc2)cc2c(=O)n3ccccc3nc2n1Cc1ccco1 | ? | 1% | 11% | 398% | 18% | ?
O=C1Oc2ccccc2C(=O)C1C(CC(O)c1ccc(-c2ccc(Br)cc2)cc1)c1ccccc1 (stereo unspecified) | . | . | . | . | . | 22µM*
C=CCn1c2ccccc2c(=O)c2cc(C#CC3(O)CCCCC3)ccc21 | . | 6% | 0% | i | 25µM* | -16%
CNc1nc(-c2ccccc2)[n+](-c2ccc(C)cc2)s1 | -59% | -9% | ? | 3% | -4% | 7.9µM*
O=C(NCCO)N1c2ccccc2Sc2ccccc21 | . | -4% | 3% | 1% | 3% | 0%
CCCC(=O)Nc1nn(CCC)c2nc3ccccc3cc12 | -8% | 5% | -3% | 235% | 28µM* | -11%
CC1(COc2ccc(CC3SC(=O)NC3=O)cc2)CCCCC1 (stereo unspecified) | . | . | . | . | . | 25µM*!
O=C(CNC(=O)c1ccccc1)OCc1cc(=O)n2nc(C3CC3)sc2n1 | . | 1% | . | . | . | 0%
O=C(O)c1cccc(NC(=O)c2cc3cc(Br)cc(Br)c3oc2=O)c1 | . | 1% | . | . | . | -7%
CC(=O)OC[C@]12CC[C@H]3[C@@](C)(CC[C@H]4C(C)(C)CCC[C@]34C)[C@@H]1C[C@H](C1=CC(=O)O[C@@H]1OC(C)=O)O2 | -21% | . | 0% | . | 40µM* | -19%
C=CCSc1nc2ccccc2n1C(=O)/C=C/c1ccc(OC)c(OC)c1 | 9% | 11% | -6% | -8% | 32µM* | 0%
O=C1CC(=O)N(Cc2cccs2)C(=O)N1 | -10% | 6% | -1% | 2% | 5% | 4%
SMILES | p53 reactivator | ERG-DNA inh | Tb PFK block | S-ASM inh | A-T KAP1 phos | KAT2A inh
COc1ccc(S(=O)(=O)Nc2cc3c(cc2NCc2ccccc2)n(C)c(=O)n3C)cc1OC | . | 9% | . | . | . | -8%
COc1ccc(/C=C/C(=O)C2(O)CCCCC2)cc1 | 40µM* | 1% | -2% | 3% | -14% | -6%
O=C(N/N=C/C1CC=CCC1)c1ccc(Cl)cc1O (stereo unspecified) | 32µM* | -2% | -1% | 1% | -1% | 44%
Cc1ccc(-n2nc(CO)c(C(=O)NCc3cccnc3)n2)cc1C | . | 0% | . | . | . | -3%
Cc1nc2sc(C(N)=O)c(N)c2c2c1CCCC2 | 1% | 3% | 0% | i | 8.9µM* | -13%
COc1ccccc1CCNC(=O)C(=O)NCC(c1cccs1)S(=O)(=O)c1ccc(C)cc1 (stereo unspecified) | . | 3% | . | . | . | 8%
Brc1ccc(-c2nc3ccccn3c2Nc2ccc3c(c2)OCCO3)o1 | . | 1% | . | . | . | -2%
CSc1ncccc1C(=O)Nc1ccc2c(c1)OCCO2 | 14% | 2% | 0% | 6% | 28µM* | -4%
Fc1ccc(Nc2ccnc(-c3ccoc3)n2)cc1 | . | . | . | . | . | -9%
C=CCn1c2ccccc2c(=O)c2cc(C#CC[C@@H](C)O)ccc21 | ? | -6% | -3% | i | 20µM* | -11%
CN(Cc1ccccc1)C(=O)c1ccc2c(c1)N(Cc1ccccc1Cl)C(=O)c1ccccc1S2 | . | 0% | . | . | . | 1%
CCOC(=O)c1cnc2cc(-c3ccc(Cl)cc3)nn2c1-c1ccccc1 | . | -17% | . | . | . | -15%
CC(C)(C)c1ccc(/C=C(\c2nc3ccccc3[nH]2)S(=O)(=O)c2ccccc2)cc1 | . | -1% | . | 0% | . | .
CC(=O)Nc1ccc(Nc2ccc3cc(S(=O)(=O)N4CCCCC4)ccc3n2)cc1 | . | 0% | . | . | . | -10%
COc1cccc(NC(=O)CN2C(=O)CSc3ccc(S(=O)(=O)N4CCCC4)cc32)c1 | . | -7% | . | . | . | -10%
COC(=O)CCCC1=CC2=CC(=O)C(C)(OC(=O)c3cccs3)C(=O)C2=CN1C1CCCCC1 (stereo unspecified) | 0% | -19% | 4% | 4% | 25µM* | 31%
COc1ccc(CNC(=O)/C=C/c2ccc(OCCCF)cc2)cc1 | 0% | 2% | 1% | -2% | 9% | 0%
CC(C)Oc1ccc(CCC(=O)N/N=C/c2ccc3c(c2)OCO3)cc1 | 4% | -1% | 2% | -10% | 5% | 25%
Clc1ccc(-c2c[n+](Cc3ccc(Cl)c(Cl)c3)c3n2CCC3)cc1 | -7% | . | 12µM* | . | 0% | 0%
Cc1nn(Cc2ccccc2)c(C)c1/C=N/NC(=O)c1ccccc1O | 6% | 0% | 0% | -5% | 32µM* | -10%
O=C(O)C(S)[C@@H](S)C(=O)O (stereo partly specified) | . | . | . | . | . | 7.1µM*
